The record followed here is PubChem BioAssay (EPA / NIEHS).

Inconclusive results are not listed. Activity calls are given as the source filed them. Rule for the calls: active = hit-call score of the fitted dose curve at least 0.9, where 1 is the maximum; inconclusive = response in the unintended direction; inactive = score below 0.9.

The first experiment in a line: ACEA_AR_agonist_AUC_viability: ACEA Biosciences xCELLigence Real-Time Cell Analysis on Androgen Receptor Agonism for Viability (AID 2283775).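 For AC50: viability read 80 hours after compound addition.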 Put shortly:
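Real-time impedance tracking of 22Rv1 growth, readings every 5 min for 5 h then hourly; area-under-curve viability endpoint at 80 hours, relative to DMSO. Compounds at eight concentrations, 1:4 steps, top 100 uM, n = 2.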
Turning to `COC(=O)c1c(Cl)c(Cl)c(C(=O)OC)c(Cl)c1Cl`, the molecule was called inactive. The same measure, in the same setting: then `COC(=O)CC(=O)OC`, with “inactive”. Turning to `CN(C)c1ccc(Cc2ccc(N(C)C)cc2)cc1`, the AC50 is 56.8 µM (active). As to `Clc1nc(Cl)c(Cl)c(Cl)c1Cl`, the molecule was called inactive. Same read-out and setting: then `O=c1[nH]c2ccc(S(=O)CCN3CCC(Cc4ccc(F)cc4)CC3)cc2o1` (centres undefined), with “inactive”. With `CCCCCCc1ccc(O)cc1O`, the half-maximal activity concentration (AC50) is 16.1 µM (active). Still for that read-out and setting: then `CCOc1cccc(-n2cc(C(=O)N3CCN(c4cc(C(=O)O)c5ccccc5c4)CC3)nc2-c2ccc(C)cc2)c1`, with 7.41 µM (active). Consider `Cc1ccc(O)cc1`, for which the outcome was inactive.

Another experiment in a line: ACEA_AR_antagonist_AUC_viability: ACEA Biosciences xCELLigence Real-Time Cell Analysis on Androgen Receptor Antagonism for Viability (AID 2283776).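 Note: 22Rv1 human prostate cancer cells growing on impedance electrode plates; hits lower the growth signal relative to DMSO meaning cytotoxicity.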 Put shortly:
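Viability endpoint from label-free cell-index monitoring: 22Rv1 cultures treated with an eight-point 1:4 dilution series starting at 100 uM final, AUC at 80 h fitted against DMSO.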
With `O=C1CCCCCN1`, the molecule was called inactive. With `CC(C)CCCCCCCOC(=O)CCCCC(=O)OCCCCCCCC(C)C`, the molecule was classed as inactive. Still for that read-out and setting: then `O=C1CCC(N2C(=O)c3ccccc3C2=O)C(=O)N1` (centres undefined), with “inactive”; and `CC(O)CN(CCN(CC(C)O)CC(C)O)CC(C)O` (centres undefined), with “inactive”. As to `CCC(C)(C)C(=O)O[C@H]1C[C@@H](C)C=C2C=C[C@H](C)[C@H](CC[C@@H]3C[C@@H](O)CC(=O)O3)[C@H]21`, the AC50 is 32.1 µM (active). Take `CC(C)(O)c1coc(S(=O)(=O)NC(=O)Nc2c3c(cc4c2CCC4)CCC3)c1`: the molecule was called inactive.

Regarding `CC[C@H](C)C(=O)O[C@H]1C[C@@H](C)C=C2C=C[C@H](C)[C@H](CC[C@@H]3C[C@@H](O)CC(=O)O3)[C@H]21`, the AC50 was 50 µM (active). With `CCOCCO`, the outcome was inactive.

On to `COCCOc1cc2cc(C(=O)NC3CCN(C(C)C)CC3)n(CC(=O)Nc3ccc(Cl)cn3)c2cn1`, for which the AC50 is 45 µM (active). For `C1=CCCC=CCCC=CCC1`, the call was inactive. `Cc1ccc(N)cc1O`: the half-maximal activity concentration (AC50) is 87.4 µM (active).

One may read the AC50 as the concentration at which the activity in the assay is half-maximal.
